Laboratory results published in PubChem BioAssay AID1159580 (chemical genetic matrix, 2015).
Where “and” joins values, the source holds several entries; their conditions need not be identical. Equal entries are not always repeated. The whole screen tested about 5,500 compounds, of which about 2,000 (36%) were called active. Inconclusive results (about 18%) are left out. No stated cut-off is given here; in the data, active means normalized growth mostly below about 0.91 (no sharp cut-off); inconclusive means no clear call, values can overlap the other calls; inactive means mostly above about 0.92. The list shows a part of the results.

Assay: chemical genetic growth profiling, strain panel (AID 1159580);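 further: tested at 20 µM; growth read once vehicle control cultures reached saturation at 30 °C; 1 = growth at the plate median or of vehicle wells; lower values mean less growth of the strain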
Settings: S. cerevisiae deletion strains, growth OD

Measured: normalized growth

CC1(C)O[C@H]2[C@H](O)C[C@](O)(C(N)=O)C[C@H]2O1
inactive: locus YAL013W, strain DEP1, active compounds read low 1.01 | locus YAL021C, strain ccr4, active compounds read low 0.996 | locus YAL026C, strain drs2, active compounds read low 1.04 | locus YAL030W, strain snc1, active compounds read low 1.01 | locus YBL061C, strain skt5, active compounds read low 1.01 | locus YBR009C, strain hhf1, active compounds read low 1.02 | locus YBR021W, strain FUR4, active compounds read low 1.02 | locus YBR023C, strain chs3, active compounds read low 1.02 | locus YBR171W, strain sec66, active compounds read low 1.03 | locus YBR229C, strain ROT2, active compounds read low 1.03 | locus YBR231C, strain swc5, active compounds read low 1.01 | locus YBR279W, strain paf1, active compounds read low 1.01 | locus YCL011C, strain gbp2, active compounds read low 1.01 | locus YCL016C, strain dcc1, active compounds read low 1.01 | locus YCL029C, strain bik1, active compounds read low 1.04 | locus YCL061C, strain MRC1, active compounds read low 1.01 | locus YCL069W, strain vba3, active compounds read low 1.02 | locus YCR088W, strain abp1, active compounds read low 1.01 | locus YDL005C, strain med2, active compounds read low 1.01 | locus YDL035C, strain GPR1, active compounds read low 1.05 | locus YDL040C, strain nat1, active compounds read low 1.01 | locus YDL074C, strain BRE1, active compounds read low 1.12 | locus YDL101C, strain DUN1, active compounds read low 1.03 | locus YDL185W, strain tfp1, active compounds read low 1.02 | locus YDL192W, strain arf1, active compounds read low 1.05 | locus YDR001C, strain nth1, active compounds read low 1.01 | locus YDR069C, strain doa4, active compounds read low 1.01 | locus YDR101C, strain arx1, active compounds read low 1.01 | locus YDR137W, strain rgp1, active compounds read low 1.04 | locus YDR159W, strain sac3, active compounds read low 1.06 | locus YDR162C, strain NBP2, active compounds read low 1.04 | locus YDR195W, strain ref2 1.01 | locus YDR297W, strain sur2, active compounds read low 1.01 | locus YDR318W, strain mcm21, active compounds read low 1.04 | locus YDR334W, strain swr1, active compounds read low 1.03 | locus YDR335W, strain msn5, active compounds read low 1.02 | locus YDR388W, active compounds read low 1.01 | locus YDR392W, strain spt3, active compounds read low 0.959 | locus YDR502C, strain sam2, active compounds read low 1.03 | locus YEL003W, strain gim4, active compounds read low 1.02 | locus YEL037C, strain rad23, active compounds read low 1.02 | locus YEL061C, strain CIN8 (second series), active compounds read low 1.02 | locus YER015W, strain faa2, active compounds read low 1.02 | locus YER016W, strain bim1, active compounds read low 1.01 | locus YER110C, active compounds read low 1.03 | locus YER111C, strain swi4, active compounds read low 0.996 | locus YER155C, strain BEM2 (second series), active compounds read low 1.03 | locus YER155C, strain BEM2, active compounds read low 0.997 | locus YER167W, strain BCK2, active compounds read low 1.02 | locus YFR010W, strain ubp6, active compounds read low 1.04 | locus YGL078C, strain dbp3, active compounds read low 1.04 | locus YGL086W, strain mad1, active compounds read low 1.01 | locus YGL167C, strain pmr1, active compounds read low 1.02 | locus YGL173C, strain kem1, active compounds read low 1.03 | locus YGL227W, strain vid30, active compounds read low 1.01 | locus YGL240W, strain doc1, active compounds read low 1.01 | locus YGL248W, strain PDE1, active compounds read low 1.05 | locus YGL253W, strain hxk2, active compounds read low 1.03 | locus YGR078C, strain PAC10, active compounds read low 1.04 | locus YGR135W, strain pre9, active compounds read low 1.05 | locus YGR252W, strain gcn5, active compounds read low 1.09 | locus YHR013C, strain ard1, active compounds read low 1.02 | locus YHR027C, strain rpn1, active compounds read low 1.03 | locus YHR030C, strain SLT2, active compounds read low 1.01 | locus YHR079C, strain IRE1 (second series), active compounds read low 1.03 | locus YHR079C, strain IRE1, active compounds read low 0.99 | locus YHR094C, strain hxt1, active compounds read low 1.02 | locus YHR129C, strain ARP1, active compounds read low 1.04 | locus YHR142W, strain chs7, active compounds read low 1.03 | locus YHR200W, strain rpn10, active compounds read low 1.05 | locus YIL066C, strain RNR3, active compounds read low 1.03 | locus YIL073C, strain SPO22, active compounds read low 1.16 | locus YIL125W, strain kgd1, active compounds read low 1.01 | locus YIR030C, strain dcg1, active compounds read low 1.03 | locus YJL092W, strain hpr5, active compounds read low 1.01 | locus YJL095W, strain BCK1 (second series), active compounds read low 1.02 | locus YJL095W, strain BCK1, active compounds read low 1.1 and 1.02 | locus YJL115W, strain asf1, active compounds read low 1.01 | locus YJL129C, strain trk1, active compounds read low 1.01 | locus YJL134W, strain LCB3, active compounds read low 1.01 | locus YJL154C, strain vps35, active compounds read low 1.02 | locus YJL164C, strain tpk1, active compounds read low 1.02 | locus YJL166W, strain qcr8, active compounds read low 1.02 | locus YJL168C, strain set2, active compounds read low 1.02 | locus YJL187C, strain SWE1 (second series), active compounds read low 1.05 | locus YJL187C, strain SWE1, active compounds read low 1.01 | locus YJR043C, strain POL32, active compounds read low 1.05 | locus YJR066W, strain TOR1, active compounds read low 0.951
